From PubChem BioAssay
The source made the active and inactive calls. How the calls were made is not given here.

Assay: inhibitors of hydroxyurea-induced Chk1 phosphorylation, primary screen, imaging, HeLa, phospho-Chk1 nuclear intensity (AID 1187); further: test concentration not given here
Conditions: hydroxyurea-induced phospho-Chk1 immunofluorescence imaging, higher = more signal
For `O=C1O[C@@H](c2ccccc2)[C@@H](c2ccccc2)N2[C@@H](c3ccc(O)cc3)[C@]3(C(=O)Nc4ccc(C#CCCO)cc43)[C@@H](C(=O)Nc3nc4ccccc4s3)[C@H]12`, the z-score was 0.283 (inactive). In the case of `C=CCOC(=O)[C@@H]1[C@H]2C(=O)O[C@H](c3ccccc3)[C@H](c3ccccc3)N2[C@H](c2ccc(OCCOC(=O)[C@H]3C[C@H]4C(=O)N[C@@H](CCCCN(C)C)C(=O)N4[C@H]3c3cccc(OCCO)c3)cc2)[C@@]12C(=O)Nc1ccc(I)cc12`, the z-score is reported as -0.588 (inactive). For `Cc1c(NC(=O)/C(C#N)=C/C=C/c2ccc(N(C)C)cc2)c(=O)n(-c2ccccc2)n1C`, the z-score was 0.996 (inactive). For `O=C1C2C=CC(C(O)c3cc(C(F)(F)F)cc(C(F)(F)F)c3)N(Nc3ccc([N+](=O)[O-])cc3)C2C(=O)N1c1ccccc1` (stereo not given), the z-score was -0.331 (inactive). In the case of `O=C1NC(=O)C2C1C=CC(C(O)c1cc(C(F)(F)F)cc(C(F)(F)F)c1)N2Nc1ccc(Cl)cc1Cl` (stereo not given), the z-score is reported as 1.26 (inactive). In the case of `CO[C@H]1O[C@H](CO)[C@@H](OC(=O)Nc2ccccc2-c2ccccc2)[C@H](OC(=O)Nc2ccc3c(c2)OCO3)[C@@H]1OC(=O)Nc1ccc2c(c1)OCO2`, the z-score is reported as 0.24 (inactive). With `Cc1ccc(F)cc1S(=O)(=O)N[C@@H]1CCN(Cc2ccc(Oc3ccccc3)cc2)C1` the z-score was 0.735 (inactive). With `CCOC(=O)C1=CC[C@@H](c2ccccc2)N(S(=O)(=O)c2ccc(C)cc2)C1` the z-score was -0.749 (inactive). In the case of `Cc1ccc(S[C@]2(C(=O)NCC(F)(F)F)CC(=O)N(Cc3ccccc3)[C@@H]2c2ccc(CO)cc2)cc1`, the z-score is reported as -0.603 (inactive). For `CC(C)CNC(=O)[C@@H]1c2ccccc2C(=O)N(Cc2cc(F)cc(C(F)(F)F)c2)[C@H]1c1ccc(CO)cc1`, the z-score was -0.515 (inactive). For `CCN(CC)c1ccc(N2CC=CC34O[C@@H]5/C=C\CCC(C)OC(=O)C5[C@H]3C(=O)N(CCO)[C@@H]4C2=O)cc1` (stereo not given in full), the z-score was 0.21 (inactive). For `COc1ccccc1CN1C(=O)c2ccccc2[C@@H](C(=O)NC(C)C)[C@@H]1c1ccc(CO)cc1`, the z-score was 0.686 (inactive). For `[N-]=[N+]=NCc1ccccc1[C@H]1OC(c2ccc(OCCCO)cc2)=N[C@@]1(CCS(=O)(=O)c1ccccc1)C(N)=O`, the z-score was 0.0372 (inactive). In the case of `C=CCOC(=O)[C@@H]1[C@H]2C(=O)O[C@H](c3ccccc3)[C@H](c3ccccc3)N2[C@H](c2ccc(OCCOC(=O)[C@H]3C[C@H]4C(=O)N[C@@H](CCCC[N+](C)(C)C)C(=O)N4[C@H]3c3ccc(O)cc3)cc2)[C@@]12C(=O)Nc1ccc(I)cc12`, the z-score is reported as -0.636 (inactive). For `C=C(CCCC)/C(=C/C[C@@H](OC(C)=O)c1ccc(CO)o1)c1cc(C(=O)OC)ccc1OC`, the z-score was 0.471 (inactive). With `CC(C)C(O)C1C=CC2C(=O)N(C)C(=O)C2N1N(c1ccccc1)c1ccccc1` (stereo not given) the z-score was 0.0802 (inactive). With `C=CCNC(=O)[C@@H]1[C@H]2C(=O)O[C@H](c3ccccc3)[C@H](c3ccccc3)N2[C@H](c2ccc(OCCO)cc2)[C@@]12C(=O)N(C(=O)OCCOC)c1ccc(C#CC3=CCCCC3)cc12` the z-score was 0.474 (inactive). With `COCCOC(=O)N1C(=O)[C@@]2(c3cc(C#Cc4ccc(OC)cc4)ccc31)[C@H](C(=O)N1CCCCCCC1)[C@H]1C(=O)O[C@H](c3ccccc3)[C@H](c3ccccc3)N1[C@@H]2c1ccc(O)cc1` the z-score was -0.537 (inactive). With `COC(=O)Cn1c(C(=O)N2CCCC2)cc2c1C[C@H]1CN(C(=O)c3ccccc3)[C@@](Cc3ccc(F)cc3)(C(=O)OC)[C@@H]21` the z-score was -1.37 (inactive). In the case of `NCCCCCNC(=O)[C@@H]1C[C@@H]2C(=O)N[C@@H](CCCCN)C(=O)N2[C@@H]1c1cccc(OCCO)c1`, the z-score is reported as -0.0136 (inactive). For `Cc1ccc(S[C@]2(C(=O)NC(C)C)CC(=O)N(Cc3ccccc3C(F)(F)F)[C@@H]2c2ccc(CO)cc2I)cc1`, the z-score was 0.293 (inactive). For `COCCOC(=O)N1C(=O)[C@@]2(c3cc(C#CC4(O)CCCCCC4)ccc31)[C@H](C(N)=O)[C@H]1C(=O)O[C@H](c3ccccc3)[C@H](c3ccccc3)N1[C@@H]2c1ccccc1OCCO`, the z-score was 0.217 (inactive). For `C=CC[C@H](OC(=O)Nc1ccc(OC)cc1)c1ccc(O)c2ccccc12`, the z-score was 0.821 (inactive). With `COCC(=C=CC[C@H](O)c1cccc(OCCO)c1)C[C@H](O)c1ccccn1` the z-score was 0.745 (inactive). For `C=CC[C@@]1(C(=O)N2CCCCC2)N=C(c2ccc(OCCCO)cc2)O[C@@H]1c1ccccc1`, the z-score was -0.146 (inactive). In the case of `COCCCNC(=O)[C@@H]1c2ccccc2C(=O)N(Cc2ccccc2C(F)(F)F)[C@H]1c1ccc(CO)cc1`, the z-score is reported as -0.593 (inactive). For `COc1ccc([Si](C)(C)[C@H]2[C@H](CCO)O[C@@]3(C(=O)N(Cc4cccc(N5CCCCC5=O)c4)c4ccccc43)[C@@H]2C)cc1`, the z-score was -0.572 (inactive). In the case of `O=C1C[C@@](C(=O)NCC(F)(F)F)(c2ccc([N+](=O)[O-])cc2)[C@@H](c2ccc(CO)cc2)N1C1CCCCC1`, the z-score is reported as -0.32 (inactive). With `COC(=O)[C@@]1(Cc2ccc(OC)cc2)[C@H]2c3cc(C(=O)N(C)C)n(CCc4c[nH]c5ccc(O)cc45)c3C[C@H]2CN1C(=O)c1ccccc1` the z-score was -0.541 (inactive). With `CC(C)c1ccc(NN2C(C(O)c3ccco3)C=CC3C(=O)N(c4ccccc4)C(=O)C32)cc1` (stereo not given) the z-score was -1.03 (inactive). With `COC(=O)[C@@]1(Cc2ccc(OC)cc2)[C@H]2c3cc(C(=O)N(C)C)n(Cc4nc5ccccc5[nH]4)c3C[C@H]2CN1C(=O)c1ccccc1` the z-score was 0.0842 (inactive). In the case of `CN1C(=O)[C@@]2(CCS(=O)(=O)c3ccccc3)N=C(c3ccc(OCCCO)cc3)O[C@H]2c2ccccc21`, the z-score is reported as 0.146 (inactive). For `O=C1O[C@@H](c2ccccc2)[C@@H](c2ccccc2)N2[C@@H](c3ccc(O)cc3)[C@]3(C(=O)Nc4ccccc43)[C@@H](C(=O)Nc3nc4ccccc4s3)[C@H]12`, the z-score was -0.259 (inactive). With `CC(C)NC(=O)[C@@]1(C)c2ccccc2C(=O)N(C(C)C)[C@H]1c1ccc(CO)cc1` the z-score was 0.246 (inactive). With `COC(=O)[C@@]1(Cc2ccccc2)[C@H]2c3cc(C(=O)N4CCCC4)[nH]c3C[C@H]2CN1C(=O)c1ccccc1` the z-score was 1.21 (inactive).
